Growth data for nine molecules are collected here from PubChem BioAssay (NCI).

Among the test systems are SK-MEL-2 melanoma; EKVX NSCLC; SN12C renal; UO-31 renal; TK-10 renal; ACHN renal; A498 renal; CCRF-CEM leukemia; MOLT-4 leukemia; OVCAR-8 ovarian; OVCAR-5 ovarian; OVCAR-4 ovarian; SK-OV-3 ovarian; OVCAR-3 ovarian; HS 578T breast; NCI/ADR-RES ovarian; SR leukemia; IGROV1 ovarian; RPMI-8226 leukemia; CAKI-1 renal.
Test in all cases: NCI-60 one-dose screen, 48 h (100 = growth as untreated, 0 = no growth, -100 = all killed)
Holding throughout (settings): 10 µM unless noted

Compounds without any hit were thinned out: in the full panel of roughly 83,000, 20% have a hit.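 Compound tested at a single concentration for 48 hours in 96-well plates; a percent growth value below 10 was scored as active.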 A number with no mark means an inactive call. The source made the active and inactive calls.

Regarding `NC(N)=N/N=C(/c1ccccc1)c1ccc(F)cc1`, the growth is -15.1% (active) in the test with SK-MEL-2 melanoma; 35.1% with EKVX NSCLC; 17.2% in the test on SN12C renal; -8.69% (active) in the test with UO-31 renal; 50.5% in the test with TK-10 renal; 29.3% in the test with ACHN renal. Moreover, the growth with A498 renal is -16.6% (active); with CCRF-CEM leukemia, -14.3% (active); in the test with MOLT-4 leukemia, -10.1% (active); in the test on OVCAR-8 ovarian, -65.7% (active); in the test on OVCAR-5 ovarian, 4.37% (active); in the test on OVCAR-4 ovarian, 27.9%. Besides, the growth with SK-OV-3 ovarian is 17.6%; in the test on OVCAR-3 ovarian, -48.8% (active); in the test on HS 578T breast, -13.4% (active); in the test on NCI/ADR-RES ovarian, -37.3% (active).
Consider `CN(C)[C@@H]1C(=O)C(C(=O)NCc2nc3[nH]cnc(=S)c3[nH]2)=C(O)[C@@]2(O)C(=O)C3=C(O)c4c(O)cccc4[C@@](C)(O)[C@H]3C[C@@H]12`, for which the growth with SK-MEL-2 melanoma was 13.1%; in the test with EKVX NSCLC, 88.8%; with SN12C renal, 87.8%; in the test on UO-31 renal, 47.4%; in the test with TK-10 renal, 22.7%; in the test on ACHN renal, 74%. Also, the growth is 14.1% in the test on CCRF-CEM leukemia; 12.9% with MOLT-4 leukemia; 12.5% in the test with SR leukemia; 7.48% (active) in the test on OVCAR-8 ovarian; 36.3% in the test on OVCAR-5 ovarian; 39.8% with OVCAR-4 ovarian. Further, the growth in the test on SK-OV-3 ovarian was 19.9%; in the test on IGROV1 ovarian it was 12.5%; with HS 578T breast, 73.5%; with NCI/ADR-RES ovarian, 30.5%.
With `Cc1cc2c3ccccc3ccc2[n+]2ccccc12`, the growth is 40.5% in the test with SK-MEL-2 melanoma; 14.5% in the test on EKVX NSCLC; -7% (active) in the test with SN12C renal; 56.9% in the test on UO-31 renal; 88.4% in the test with TK-10 renal; 95.1% with ACHN renal. The growth with A498 renal was 9.14% (active); in the test on CCRF-CEM leukemia it was 48.7%; in the test on MOLT-4 leukemia, 2.74% (active); with SR leukemia it was -22.5% (active); in the test with OVCAR-8 ovarian it was -28.5% (active); in the test with OVCAR-5 ovarian, 81.1%. The growth in the test on OVCAR-4 ovarian was 31.6%; in the test with SK-OV-3 ovarian it was 71.5%; in the test with IGROV1 ovarian, 34%; in the test with OVCAR-3 ovarian it was 27.1%; with HS 578T breast, -23.7% (active); in the test with NCI/ADR-RES ovarian it was 46.7%.
In the case of `CN(C)c1ccc(NC(=O)c2ccc(/C=C/C(=O)c3ncc[nH]3)cc2)cc1`, the growth in the test with SK-MEL-2 melanoma is 92%; in the test with EKVX NSCLC, 73%; in the test on SN12C renal, 44.9%; with UO-31 renal, 37.9%; in the test on TK-10 renal it was 74%; in the test with ACHN renal, 71.4%. In addition, the growth was 94.1% with A498 renal; 4.98% (active) in the test with CCRF-CEM leukemia; 27.1% in the test on MOLT-4 leukemia; 5.75% (active) in the test with SR leukemia; -4.78% (active) in the test with RPMI-8226 leukemia; 26.6% in the test with OVCAR-8 ovarian. The growth with OVCAR-5 ovarian is 95.4%; in the test with OVCAR-4 ovarian it was 75.7%; with SK-OV-3 ovarian it was 64.2%; in the test with IGROV1 ovarian it was 69.8%; in the test with HS 578T breast, 88.1%; with NCI/ADR-RES ovarian it was 64%.
As for `COc1ccc(C(=S)N2CCN(c3cccc(Cl)c3)CC2)cc1`, the growth in the test on SK-MEL-2 melanoma was 80.4%; in the test on EKVX NSCLC, 93.2%; with SN12C renal, 103%; in the test with UO-31 renal it was 83.2%; with TK-10 renal, 94%; with ACHN renal it was 109%. Further, the growth in the test on A498 renal was 106%; with MOLT-4 leukemia it was 108%; in the test with SR leukemia it was 90.6%; in the test on OVCAR-8 ovarian, 100%; in the test with OVCAR-5 ovarian, 98.5%; with OVCAR-4 ovarian, 99.1%. For the same molecule, the growth in the test on SK-OV-3 ovarian is 107%; with IGROV1 ovarian, 104%; in the test on OVCAR-3 ovarian it was 112%; in the test with HS 578T breast it was 118%; in the test with NCI/ADR-RES ovarian, 104%.
For `Cn1c(NCCc2ccc(O)c(O)c2)nc2c1c(=O)n(Cc1ccc(Br)cc1)c(=O)n2C`, the growth in the test with SK-MEL-2 melanoma was 89.8%; in the test on EKVX NSCLC, 79.9%; in the test on SN12C renal, 72.7%; in the test on UO-31 renal, 30%; with TK-10 renal, 68.8%; with CAKI-1 renal it was 74.7%. Further, the growth was 106% in the test on A498 renal; 23% with CCRF-CEM leukemia; 29.3% in the test with MOLT-4 leukemia; 61.6% in the test with SR leukemia; 25.6% in the test on RPMI-8226 leukemia; 71.9% with OVCAR-8 ovarian. Besides, the growth was 99.4% with OVCAR-5 ovarian; 53.2% with OVCAR-4 ovarian; 75.5% in the test with SK-OV-3 ovarian; 37.7% in the test with IGROV1 ovarian; 69.4% in the test on OVCAR-3 ovarian; 95.3% with HS 578T breast. Moreover, the growth in the test with NCI/ADR-RES ovarian was 82.5%.
Take `CC(C)C[C@@H](NC(=O)[C@@H](Cc1ccccc1)NC(=O)c1cnccn1)B1Oc2ccc(C[C@H](NC(=O)[C@H](Cc3ccc4c(c3)OB([C@@H](CC(C)C)NC(=O)[C@@H](Cc3ccccc3)NC(=O)c3cnccn3)O4)NC(=O)[C@@H](N)CC3CCC4OB([C@@H](CC(C)C)NC(=O)[C@@H](CC5CCCCC5)NC(=O)C5CNCCN5)OC4C3)C(=O)NCCCC[C@@H]3NC(=O)[C@@H](Cc4ccccc4)NC(=O)[C@H](CC(=O)O)NC(=O)CNC(=O)[C@H](CCCNC(=N)N)NC3=O)cc2O1` (stereo partly specified): the growth in the test with SK-MEL-2 melanoma was -15.9% (active); in the test with EKVX NSCLC, -16.4% (active); with SN12C renal, -40.2% (active); in the test on UO-31 renal, -27.2% (active); in the test with TK-10 renal, -77.8% (active); in the test on CAKI-1 renal it was -40.9% (active). The growth with A498 renal was -96% (active); in the test on CCRF-CEM leukemia it was 2.22% (active); in the test on MOLT-4 leukemia it was 1.17% (active); in the test with SR leukemia, 1.49% (active); in the test with RPMI-8226 leukemia, 0.76% (active); in the test with OVCAR-8 ovarian, -45.3% (active). The growth in the test with OVCAR-5 ovarian was -31% (active); in the test on OVCAR-4 ovarian, -26.7% (active); with SK-OV-3 ovarian, -30% (active); with IGROV1 ovarian it was -8.65% (active); with OVCAR-3 ovarian, -49.3% (active); in the test with HS 578T breast, 5.06% (active). In addition, the growth in the test with NCI/ADR-RES ovarian is -8.71% (active).
Turning to `C=C(C)C(=O)Nc1ccc(NC(C)C)cc1`, the growth with SK-MEL-2 melanoma was 53.5%; in the test with EKVX NSCLC it was 115%; with SN12C renal, 121%; in the test with UO-31 renal it was 100%; with TK-10 renal it was 138%; in the test with ACHN renal it was 125%. Moreover, the growth is 101% in the test on A498 renal; 128% in the test on MOLT-4 leukemia; 96.6% in the test on SR leukemia; 93.5% in the test with OVCAR-8 ovarian; 117% with OVCAR-5 ovarian; 111% in the test on OVCAR-4 ovarian. Also, the growth with SK-OV-3 ovarian was 109%; with IGROV1 ovarian, 120%; in the test on OVCAR-3 ovarian, 121%; in the test on HS 578T breast, 141%; with NCI/ADR-RES ovarian, 112%.
Turning to `CC(=O)c1cc2c(N)c(C(=O)Nc3cccc(F)c3C)sc2nc1C`, the growth with SK-MEL-2 melanoma is 68.5%; in the test on EKVX NSCLC, 95.7%; with SN12C renal it was 95.1%; in the test with UO-31 renal it was 91.2%; in the test with TK-10 renal, 100%; with ACHN renal it was 89.4%. In addition, the growth was 86.7% with CCRF-CEM leukemia; 79.1% in the test with MOLT-4 leukemia; 86% in the test on RPMI-8226 leukemia; 79.6% with OVCAR-8 ovarian; 110% in the test with OVCAR-5 ovarian; 79.8% with OVCAR-4 ovarian. Besides, the growth is 53.8% with SK-OV-3 ovarian, 94.3% with IGROV1 ovarian, 80.1% in the test on HS 578T breast and 91.5% in the test with NCI/ADR-RES ovarian.
